This is an account of results in PubChem BioAssay (NCI).

A short description of test [1]: NCI Yeast Anticancer Drug Screen. Data for the rad50 strain (AID 155).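 Note: 0% = growth of vehicle-only cultures of the same strain.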 The settings on record: S. cerevisiae rad50 strain growth inhibition, hits give high values. Put shortly: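 Relative growth inhibition (compound vs vehicle) was measured in yeast with a defined repair-gene alteration.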
Test [2] can be described thus: NCI Yeast Anticancer Drug Screen. Data for the mec2-1 strain (AID 157). The settings on record: S. cerevisiae mec2-1 strain, hits give high values. Put shortly:
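Each compound was tested on mec2-1 yeast, a strain altered in DNA damage repair or cell cycle control. Growth inhibition is reported relative to vehicle.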

Test [3] in a line: NCI Yeast Anticancer Drug Screen. Data for the sgs1 mgt1 strain (AID 161).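 Note: 0% = growth of cultures given vehicle only.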 The settings on record: S. cerevisiae sgs1 mgt1 strain, hits give high values. Put shortly: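 Test agents were incubated with a DNA-repair-mutant yeast strain. Growth was then read and compared against vehicle-treated controls.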
Test [4] is described as follows: NCI Yeast Anticancer Drug Screen. Data for the cln2 rad14 strain (AID 165).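 Note: 0% = growth equal to vehicle treated cultures.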 The settings on record: S. cerevisiae cln2 rad14 strain, hits give high values. Put shortly:
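Test compounds were added to cln2 rad14 yeast cultures; inhibition of growth was then determined by comparison with vehicle treatment.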

Test [5] can be described thus: NCI Yeast Anticancer Drug Screen. Data for the bub3 strain (AID 167). The settings on record: S. cerevisiae bub3 mutant strain, hits give high values. In a few lines:
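Screening used yeast with an engineered genetic alteration affecting cell cycle control. Compound-exposed cultures were compared with vehicle cultures, and reduced growth was taken as inhibition.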

Test [6] in a line: NCI Yeast Anticancer Drug Screen. Data for the mlh1 rad18 strain (AID 175). The settings on record: S. cerevisiae mlh1 rad18 strain growth inhibition, hits give high values. In a few lines:
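Inhibition values reflect reduced growth of mutant yeast versus vehicle-treated controls following compound exposure; the mutations affect DNA damage repair.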

[7] abbreviates: at 5.0 µM (retest, dose inferred, filed as 0.5).
Where [8] appears, read: at 50.0 µM (retest, dose inferred, filed as 5.0).

This is part of a sample that, as a whole, favours compounds with a hit. Of some 79,000 tested, about 15% had one in any assay. Values without a mark were called inactive. Activity calls are given as the source filed them. Cut-off read from the data, not from the text of the source: active = growth inhibition above about 70%; inactive = the rest.

Consider `CC(C)C1=CC2=CCC3C(C)(C(=O)O)CCCC3(C)C2CC1` (stereo not given) (tested in a mixture with another compound), for which the growth inhibition in test [1] (setting [7]) is -8%; in test [1] (setting [8]) it was 80% (active); in test [1] (at 50.0 µM), 75.5% (active); in test [2] (setting [7]) it was -16%; in test [2] (setting [8]) it was 96% (active); in test [2] (at 50.0 µM), 75.7% (active). Besides, the growth inhibition was -13% in test [3] (setting [7]); 88% (active) in test [3] (setting [8]); 75.5% (active) in test [3] (at 50.0 µM); -17% in test [4] (setting [7]); 85% (active) in test [4] (setting [8]); 88.5% (active) in test [4] (at 50.0 µM). For the same compound, the growth inhibition in test [5] (setting [7]) is -14%; in test [5] (setting [8]), 88% (active); in test [5] (at 50.0 µM), 89.5% (active); in test [6] (setting [7]), -3%; in test [6] (setting [8]), 92% (active); in test [6] (at 50.0 µM) it was 88.8% (active).
For `CCC1(C)C(C#N)(C#N)C1(C#N)C#N`, the growth inhibition in test [1] (setting [7]) was -18%; in test [1] (setting [8]), 95% (active); in test [1] (at 50.0 µM) it was 81.7% (active); in test [2] (setting [7]), -36%; in test [2] (setting [8]) it was 95% (active); in test [2] (at 50.0 µM), 92.6% (active). Also, the growth inhibition is -36% in test [3] (setting [7]); 66% in test [3] (setting [8]); 97.8% (active) in test [3] (at 50.0 µM); -42% in test [4] (setting [7]); 85% (active) in test [4] (setting [8]); 43.7% in test [4] (at 50.0 µM). The growth inhibition in test [5] (setting [7]) was -36%; in test [5] (setting [8]) it was 95% (active); in test [5] (at 50.0 µM) it was 95.4% (active); in test [6] (setting [7]) it was -46%; in test [6] (setting [8]) it was 95% (active); in test [6] (at 50.0 µM), 98.2% (active).
`OCC(c1ccccc1)[P+](c1ccccc1)(c1ccccc1)c1ccccc1` (stereo not given): the growth inhibition in test [1] (setting [7]) was 2%; in test [1] (setting [8]), 34%; in test [1] (at 50.0 µM), 79.2% (active); in test [2] (setting [7]), -8%; in test [2] (setting [8]), 45%; in test [2] (at 50.0 µM) it was 49.9%. Also, the growth inhibition in test [3] (setting [7]) was -9%; in test [3] (setting [8]) it was 0%; in test [3] (at 50.0 µM), 74.3% (active); in test [4] (setting [7]), -42%; in test [4] (setting [8]), -1%; in test [4] (at 50.0 µM) it was 31.9%. In addition, the growth inhibition is 0% in test [5] (setting [7]); 13% in test [5] (setting [8]); 26.3% in test [5] (at 50.0 µM); -14% in test [6] (setting [7]); 5% in test [6] (setting [8]); 59.6% in test [6] (at 50.0 µM).
As to `CCCCCC(Oc1ccc(Cl)cc1)C(=O)O` (stereo not given), the growth inhibition in test [1] (setting [7]) was 2%; in test [1] (setting [8]), 84% (active); in test [1] (at 50.0 µM) it was 81.7% (active); in test [2] (setting [7]), 2%; in test [2] (setting [8]) it was 83% (active); in test [2] (at 50.0 µM), 58.5%. In addition, the growth inhibition in test [3] (setting [7]) was 3%; in test [3] (setting [8]), 85% (active); in test [3] (at 50.0 µM), 80.2% (active); in test [4] (setting [7]), -1%; in test [4] (setting [8]), 87% (active); in test [4] (at 50.0 µM) it was 75.5% (active). For the same compound, the growth inhibition is 7% in test [5] (setting [7]); 87% (active) in test [5] (setting [8]); 71.5% (active) in test [5] (at 50.0 µM); -15% in test [6] (setting [7]); 89% (active) in test [6] (setting [8]); 83.2% (active) in test [6] (at 50.0 µM).
Consider `COC1/C=C\C=C(/C)C(=O)NC2=CC(=O)C(N)=C(CC(C)CC(OC)C(O)C(C)C=C(C)C1OC(N)=O)C2=O` (stereo not given), for which the growth inhibition was -28% in test [1] (setting [7]); 88% (active) in test [1] (setting [8]); 86.4% (active) in test [1] (at 50.0 µM); -23% in test [2] (setting [7]); 91% (active) in test [2] (setting [8]); 87.7% (active) in test [2] (at 50.0 µM). Moreover, the growth inhibition in test [3] (setting [7]) was 5%; in test [3] (setting [8]), 92% (active); in test [3] (at 50.0 µM), 88% (active); in test [4] (setting [7]), -36%; in test [4] (setting [8]) it was 81% (active); in test [4] (at 50.0 µM) it was 76.9% (active). In addition, the growth inhibition is -16% in test [5] (setting [7]); 93% (active) in test [5] (setting [8]); 87.9% (active) in test [5] (at 50.0 µM); -22% in test [6] (setting [7]); 89% (active) in test [6] (setting [8]); 84% (active) in test [6] (at 50.0 µM).
With `O=C1NC(Cc2ccccc2)C(=O)O1` (stereo not given), the growth inhibition in test [1] (setting [7]) is 0%; in test [1] (setting [8]), -6%; in test [1] (at 50.0 µM), -2.1%; in test [2] (setting [7]), -2%; in test [2] (setting [8]), -3%; in test [2] (at 50.0 µM) it was 3.35%. Besides, the growth inhibition in test [3] (setting [7]) is -3%; in test [3] (setting [8]), 13%; in test [3] (at 50.0 µM) it was 11.1%; in test [4] (setting [7]), -11%; in test [4] (setting [8]), 6%; in test [4] (at 50.0 µM), -13.8%. Further, the growth inhibition in test [5] (setting [7]) was -1%; in test [5] (setting [8]), -2%; in test [5] (at 50.0 µM) it was 43.9%; in test [6] (setting [7]), -1%; in test [6] (setting [8]), -6%; in test [6] (at 50.0 µM), 4.25%.
Take `CCCCCC(C)(C)N=C=S`: the growth inhibition was 3% in test [1] (setting [7]); 0% in test [1] (setting [8]); 7% in test [1] (at 50.0 µM); -1% in test [2] (setting [7]); 2% in test [2] (setting [8]); -1.65% in test [2] (at 50.0 µM). The growth inhibition in test [3] (setting [7]) is -1%; in test [3] (setting [8]) it was -3%; in test [3] (at 50.0 µM), -1.85%; in test [4] (setting [7]) it was 5%; in test [4] (setting [8]), 1%; in test [4] (at 50.0 µM) it was 10.3%. The growth inhibition is 1% in test [5] (setting [7]); 0% in test [5] (setting [8]); 8.3% in test [5] (at 50.0 µM); -5% in test [6] (setting [7]); 1% in test [6] (setting [8]); -5.6% in test [6] (at 50.0 µM).
As to `COc1ccccc1NC(=O)C1=C(C)NC(C)=C(C(=O)Nc2ccccc2OC)C1c1ccccc1[N+](=O)[O-]`, the growth inhibition is 13% in test [1] (setting [7]); 13% in test [1] (setting [8]); 68% in test [1] (at 50.0 µM); 4% in test [2] (setting [7]); 4% in test [2] (setting [8]); 69.1% in test [2] (at 50.0 µM). Further, the growth inhibition in test [3] (setting [7]) was 2%; in test [3] (setting [8]), 2%; in test [3] (at 50.0 µM), 60.9%; in test [4] (setting [7]) it was 0%; in test [4] (setting [8]), 0%; in test [4] (at 50.0 µM), 12%. The growth inhibition in test [5] (setting [7]) is 5%; in test [5] (setting [8]), 5%; in test [5] (at 50.0 µM), 65.7%; in test [6] (setting [7]) it was 13%; in test [6] (setting [8]), 13%; in test [6] (at 50.0 µM), 48.4%.
On to `CCCN(CCC)CCNc1ccc(C)c2sc3ccccc3c(=O)c12`, for which the growth inhibition is 19% in test [1] (setting [7]); 99% (active) in test [1] (setting [8]); 99.7% (active) in test [1] (at 50.0 µM); 4% in test [2] (setting [7]); 100% (active) in test [2] (setting [8]); 99.7% (active) in test [2] (at 50.0 µM). For the same compound, the growth inhibition in test [3] (setting [7]) is 42%; in test [3] (setting [8]), 100% (active); in test [3] (at 50.0 µM) it was 99.5% (active); in test [4] (setting [7]) it was 19%; in test [4] (setting [8]), 99% (active); in test [4] (at 50.0 µM) it was 99.5% (active). Further, the growth inhibition in test [5] (setting [7]) was 35%; in test [5] (setting [8]), 99% (active); in test [5] (at 50.0 µM), 99.4% (active); in test [6] (setting [7]) it was 31%; in test [6] (setting [8]), 99% (active); in test [6] (at 50.0 µM), 99.5% (active).
Consider `CC1CCC(C)(C)c2cc([N+](=O)[O-])cc([N+](=O)[O-])c21` (stereo not given), for which the growth inhibition in test [1] (setting [7]) was -1%; in test [1] (setting [8]) it was 99% (active); in test [1] (at 50.0 µM), -6.5%; in test [2] (setting [7]), 0%; in test [2] (setting [8]), 99% (active); in test [2] (at 50.0 µM) it was -0.75%. For the same compound, the growth inhibition in test [3] (setting [7]) is -4%; in test [3] (setting [8]), 99% (active); in test [3] (at 50.0 µM), 26.2%; in test [4] (setting [7]), 1%; in test [4] (setting [8]) it was 99% (active); in test [4] (at 50.0 µM), -8.1%. Further, the growth inhibition in test [5] (setting [7]) is 18%; in test [5] (setting [8]), 99% (active); in test [5] (at 50.0 µM), 80.2% (active); in test [6] (setting [7]), -1%; in test [6] (setting [8]), 99% (active); in test [6] (at 50.0 µM) it was 17.9%.
